Among the data in PubChem BioAssay (EPA / NIEHS) are outcome and AC50 values, retold here.

As a reminder, the AC50 is the midpoint of the concentration-response curve, whichever way the signal moves.

Read-out in assay [1]: Interferon-gamma inducible Protein 10 (IP10), CXCL10 (gene 3627)
Put plainly: BSK_hDFCGF_IP10: BioMAP Diversity Plus: hDFCGF Assay for Interferon-gamma inducible Protein 10 (IP10) Biomarker Activity (AID 2283053). Particulars: primary human foreskin fibroblasts; actives raise or lower the signal. The gist of the method:
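Human foreskin fibroblast primary cells (hDFCGF system) were dosed with chemical and assayed at 24 h; IP-10 measured by ELISA. Activity fitted bidirectionally relative to DMSO negative control as baseline.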

Read-out in assay [2]: Urokinase-type plasminogen activator receptor (uPAR), PLAUR (gene 5329)
As to the kind of experiment: BSK_CASM3C_uPAR: BioMAP Diversity Plus: CASM3C Assay for Urokinase-type plasminogen activator receptor (uPAR) Biomarker Activity (AID 2283054).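 Further: cell-surface uPAR protein level quantified by ELISA.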 To be noted: primary human coronary artery smooth muscle cells; actives raise or lower the signal.

Read-out in assay [3]: Vascular cell adhesion molecule 1 (VCAM1), VCAM1 (gene 7412)
As to the kind of experiment: BSK_CASM3C_VCAM1: BioMAP Diversity Plus: CASM3C Assay for Vascular cell adhesion molecule 1 (VCAM1) Biomarker Activity (AID 2283055).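 Further: VCAM-1 protein level quantified by ELISA on the cells.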 To be noted: primary human coronary artery smooth muscle cells; actives raise or lower the signal.

Read-out in assay [4]: Collagen III, COL3A1 (gene 1281)
As to the kind of experiment: BSK_hDFCGF_CollagenIII: BioMAP Diversity Plus: hDFCGF Assay for Collagen III Biomarker Activity (AID 2283056). To be noted: primary human foreskin fibroblasts; actives raise or lower the signal. The gist of the method:
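hDFCGF primary human dermal fibroblasts; 24 h chemical exposure; collagen III by ELISA; bidirectional curve fit vs DMSO baseline (gain or loss of signal).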

Read-out in assay [5]: Epidermal growth factor receptor (EGFR), EGFR (gene 1956)
As to the kind of experiment: BSK_hDFCGF_EGFR: BioMAP Diversity Plus: hDFCGF Assay for Epidermal growth factor receptor (EGFR) Biomarker Activity (AID 2283057). To be noted: primary human foreskin fibroblasts; actives raise or lower the signal. The gist of the method: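 Primary human foreskin fibroblasts were exposed to compound for 24 h, after which cell-surface EGFR was quantified by ELISA. Activity was fitted bidirectionally against the DMSO negative control as baseline.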

Read-out in assay [6]: Interleukin-8 (IL8), CXCL8 (gene 3576)
As to the kind of experiment: BSK_hDFCGF_IL8: BioMAP Diversity Plus: hDFCGF Assay for Interleukin-8 (IL8) Biomarker Activity (AID 2283058). To be noted: primary human foreskin fibroblasts; actives raise or lower the signal. A digest of the protocol: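 ELISA read-out of IL-8 from primary human foreskin fibroblast cultures taken 24 h after dosing; values are bidirectional fits relative to DMSO vehicle.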

Assay [7] in a line: BSK_hDFCGF_Proliferation: Cell Proliferation Assessment in the BioMAP Diversity Plus: hDFCGF Assay (AID 2283059).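 Further: curves fitted for both rise and fall of signal versus DMSO baseline.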 To be noted: primary human foreskin fibroblasts. The gist of the method:
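Primary human foreskin fibroblasts, sub-confluent; […]; 10% TCA fix, 0.1% SRB stain, A560 total protein. Gain/loss fitted bidirectionally vs DMSO control.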

Read-out in assay [8]: Macrophage colony-stimulating factor (MCSF), CSF1 (gene 1435)
Put plainly: BSK_hDFCGF_MCSF: BioMAP Diversity Plus: hDFCGF Assay for Macrophage colony-stimulating factor (MCSF) Biomarker Activity (AID 2283060). Particulars: primary human foreskin fibroblasts; actives raise or lower the signal. The gist of the method:
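ELISA read-out of M-CSF in human dermal foreskin fibroblast cultures, 24 h after chemical dosing; gain or loss of signal fitted bidirectionally relative to DMSO baseline.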

A short description of assay [9]: BSK_hDFCGF_SRB: Viability Assessment in the BioMAP Diversity Plus: hDFCGF Assay (AID 2283061).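 Further: cells exposed to compound for 24 h before the read.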 To be noted: primary human foreskin fibroblasts. The gist of the method: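 Primary human foreskin fibroblasts; 24 h post-dose; fixed 10% TCA, stained 0.1% SRB, A560 read; total protein as overt cytotoxicity measure; curves fit bidirectionally vs DMSO control.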
Read-out in assay [10]: TIMP metallopeptidase inhibitor 1 (TIMP1), TIMP1 (gene 7076)
Put plainly: BSK_hDFCGF_TIMP1: BioMAP Diversity Plus: hDFCGF Assay for TIMP metallopeptidase inhibitor 1 (TIMP1) Biomarker Activity (AID 2283062). Particulars: primary human foreskin fibroblasts; actives raise or lower the signal. A digest of the protocol: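 ELISA readout of TIMP-1 from human dermal foreskin fibroblast cultures 24 h post-dosing. Curves were fitted in both directions against DMSO baseline, with SRB total-protein staining in parallel cultures as a cytotoxicity check.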

The source made the active and inactive calls. How the source made its calls: active means hit-call score of the fitted dose curve at least 0.9, where 1 is the maximum; inactive means score below 0.9.

Regarding `CC[C@H]1CC[C@H](NCc2cc3c(cc2OC)[C@H]2C[C@H]2C(=O)N3C)[C@H](c2ccccc2)N1`, the outcome in [1], in assay [2], in [3], in assay [5], in [6] and in assay [8] was inactive. In addition, the outcome in assay [9] and in assay [10] was inactive. Moreover, the AC50 in assay [4] is 1.57 µM (active); in assay [7] it was 20 µM (active).

For the molecule `CCN(C(=O)c1cc(C)cc(OC[C@H](C)Nc2ccncc2)c1)C(C)C`, the outcome in assay [1], in [2], in assay [3], in assay [4], in assay [5] and in [6] was inactive. In addition, the result in [7], in assay [8], in [9] and in [10] was inactive.

With `CN(C)c1ccc(Cc2ccc(N(C)C)cc2)cc1`, the outcome in assay [1], in [3], in assay [4], in assay [5], in assay [6] and in assay [8] was inactive. In addition, the outcome in [9] and in [10] was inactive. In addition, the AC50 in assay [2] was 2.98 µM (active); in assay [7], 3 µM (active).

As for `COc1ccc(/C=C/S(=O)(=O)NC(=O)c2ccc(C)cc2Cl)cc1`, the result in assay [1], in assay [2], in [3], in assay [4], in assay [5] and in [6] was inactive. In addition, the result in assay [8], in assay [9] and in assay [10] was inactive. The AC50 in assay [7] is 13.6 µM (active).

In the case of `CCC(C)(C)C(=O)O[C@H]1C[C@@H](C)C=C2C=C[C@H](C)[C@H](CC[C@@H]3C[C@@H](O)CC(=O)O3)[C@H]21`, the AC50 in [1] is 31.4 µM (active); in assay [2], 29.2 µM (active); in assay [3], 29.8 µM (active); in assay [4] it was 33.3 µM (active); in assay [6] it was 29.5 µM (active); in assay [7], 13.9 µM (active). Besides, the AC50 in assay [8] is 26.3 µM (active); in [9], 25.8 µM (active); in [10], 34.2 µM (active). Also, in assay [5], the outcome was inactive.

As to `CCCN(C1CCN(C(=O)C2CCNCC2)CC1)[C@@H]1CCc2ccc(OC)cc2C1`, the outcome in assay [1], in assay [2], in assay [3], in [4], in assay [5] and in [6] was inactive. The outcome in assay [7], in [8], in [9] and in assay [10] was inactive.

Regarding `O=C(O)c1cccc(N(Cc2cccnc2)c2ccc(OC(F)F)c(OC(F)F)c2)c1`, the result in [1], in assay [2], in assay [3], in [4], in [5] and in assay [6] was inactive. Also, the result in assay [7], in [8], in assay [9] and in [10] was inactive.

Consider `On1ccccc1=S`, for which the AC50 in assay [1] was 0.422 µM (active); in assay [2], 25.6 µM (active); in assay [4], 1.41 µM (active); in [6], 0.791 µM (active); in assay [7], 0.148 µM (active); in [8], 0.892 µM (active). Further, the values for the AC50 in assay [9] and in assay [10] were 1.74 µM (active) and 1.4 µM (active), respectively. Besides, the outcome in assay [3] and in assay [5] was inactive.

For the molecule `C1=CCCC=CCCC=CCC1`, the outcome in assay [1], in [2], in [3], in assay [4], in assay [6] and in assay [7] was inactive. Further, the result in [8], in assay [9] and in assay [10] was inactive.

For the molecule `CC(C)CCCCCCCOC(=O)CCCCC(=O)OCCCCCCCC(C)C`, the result in assay [1], in assay [2], in assay [3], in [4], in assay [5] and in assay [6] was inactive. For the same molecule, the outcome in assay [7], in assay [8], in assay [9] and in assay [10] was inactive.

Take `CCOC(=O)c1ccc(C2CCC(NC[C@H](O)COc3ccc(O)c(NS(C)(=O)=O)c3)CC2)cc1` (stereo partly drawn): the AC50 in assay [1] is 21.8 µM (active); in [3], 18.7 µM (active); in assay [4], 13.4 µM (active); in [5], 6.27 µM (active); in [6], 27.2 µM (active); in [7], 1.75 µM (active). Besides, the AC50 in [8] was 10.2 µM (active); in assay [9] it was 5.64 µM (active); in assay [10], 13.4 µM (active). Besides, the outcome in assay [2] was inactive.

On to `CCOCCO`, for which the outcome in assay [1], in assay [2], in assay [3], in [4], in assay [5] and in [6] was inactive. Also, the outcome in assay [7], in [8], in assay [9] and in [10] was inactive.

Take `Oc1ccc2c(c1)-c1ccccc1C2`: the outcome in [1], in [2], in assay [3], in [4], in assay [5] and in assay [6] was inactive. In addition, the result in assay [8], in assay [9] and in assay [10] was inactive. The AC50 in assay [7] was 29.8 µM (active).

For `Cn1c(=O)c2c(ncn2C)n(C)c1=O`, the outcome in assay [1], in [2], in assay [3], in [4], in assay [6] and in assay [7] was inactive. Also, the result in [8], in [9] and in assay [10] was inactive.

In the case of `COCCOc1cc2cc(C(=O)NC3CCN(C(C)C)CC3)n(CC(=O)Nc3ccc(Cl)cn3)c2cn1`, the result in assay [1], in assay [2], in [3], in [4], in assay [5] and in assay [6] was inactive. Also, the result in assay [7], in [8], in assay [9] and in assay [10] was inactive.

For `COc1ccc2sc(C(=O)Nc3nnn[nH]3)c(OC(C)C)c2c1`, the AC50 is 13.6 µM (active) in assay [1]; 13 µM (active) in assay [2]; 5.42 µM (active) in assay [4]; 8.61 µM (active) in assay [5]; 20.5 µM (active) in [6]; 12.1 µM (active) in assay [7]. The half-maximal activity concentration (AC50) in assay [8] is 11.4 µM (active); in [9], 10.3 µM (active); in [10], 7.77 µM (active). In addition, in assay [3], the result was inactive.

Take `CC(C)=CCC/C(C)=C/CO`: the result in assay [1], in assay [2], in [3], in [4], in [5] and in assay [6] was inactive. The result in assay [7], in assay [8], in assay [9] and in assay [10] was inactive.

As to `CC/C(=C\C(=N/O)C(N)=O)C(C)[N+](=O)[O-]` (stereo not drawn), the result in assay [1], in assay [2], in assay [3], in [4], in assay [5] and in [6] was inactive. For the same molecule, the outcome in [7], in assay [8], in assay [9] and in assay [10] was inactive.

As to `CCOC(=O)COc1ccc2c(c1)CC(NCC(O)c1cccc(Cl)c1)CC2` (stereo not drawn), the AC50 in [1] was 26.3 µM (active); in [4] it was 30.6 µM (active); in [5], 33.4 µM (active); in assay [6] it was 32.1 µM (active); in [7], 9.71 µM (active); in assay [8], 14.6 µM (active). Moreover, the AC50 in assay [9] was 26.9 µM (active); in [10], 28.8 µM (active). The result in assay [2] and in assay [3] was inactive.

For `CN(C)c1ccc(N=NS(=O)(=O)O)cc1`, the outcome in [1], in assay [2], in assay [3], in assay [5], in [6] and in assay [9] was inactive. For the same molecule, the outcome in [10] was inactive. The AC50 in [4] is 4.35 µM (active); in assay [7], 12.8 µM (active); in assay [8], 9.62 µM (active).
